Bioassay records from PubChem.
This is a sample that favours compounds with a hit; in the whole collection about 2.8% have one here.
SENP8 block-1 – human SENP8 protease inhibitors, primary screen, biochemical, fluorescence, Nedd8 protein substrate, uHTS; Sentrin-specific protease 8 (Homo sapiens), Q96LD8; recombinant SENP8; inhibition, % at 20 µM; actives 0.64% (n = 360,000); in the data active = inhibition mostly above about 40%, no sharp cut-off; inactive = mostly below about 27%
Target sequence (Q96LD8 whole entry, looked up): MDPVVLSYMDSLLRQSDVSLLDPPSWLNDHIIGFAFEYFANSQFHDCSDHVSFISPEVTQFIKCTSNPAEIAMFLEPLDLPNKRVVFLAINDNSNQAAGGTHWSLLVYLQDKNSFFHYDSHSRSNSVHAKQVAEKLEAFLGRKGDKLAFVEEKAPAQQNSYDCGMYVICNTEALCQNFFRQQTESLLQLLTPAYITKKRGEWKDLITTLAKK
SENP8 block-2 – SENP8 protease inhibitors, primary screen, biochemical, luminescence | Sentrin-specific protease 8 (Homo sapiens), Q96LD8 | purified SENP8, Z-RLRGG-aminoluciferin cleavage | inhibition, % at 10 µM | actives 1.2% (n = 330,000); in the data active = inhibition above about 50%
SENP7 block – SENP7 protease inhibitors, primary screen, biochemical, luminescence, uHTS; inhibition, % at 5 µM; recombinant SENP7, Z-RLRGG-aminoluciferin luminescence, 40 min; actives 1.5% (n = 330,000);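 active = inhibition above about 50% at the single test dose, limit read from the data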
SENP6 inh – SENP6 protease inhibitors, primary screen, biochemical, luminescence, uHTS. Sentrin-specific protease 6 (Homo sapiens), Q9GZR1. Recombinant SENP6 catalytic domain, aminoluciferin luminescence. inhibition, % at 10 µM. actives 1.8% (n = 330,000). AID 2599, 2010;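 active = inhibition above about 50% at the single tested dose, limit read from the data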
HSP90 inh – HSP90 inhibitors, primary screen, cell lysate, luminescence. AID 1789, 2009. actives 0.91% (n = 290,000). Rabbit reticulocyte lysate, luciferase refolding luminescence, 3 h. Heat shock protein HSP 90 (rabbit reticulocyte lysate; luciferase refolding). inhibition, % at 5.6 µM;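 active = inhibition above the screen-wide mean plus 3 SD, computed separately per campaign, cut at about 16% in these data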;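 note: inhibitors lower the luminescence because luciferase stays unfolded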
SENP8 confirm – SENP8 protease inhibitors, retest, confirmation, biochemical, luminescence, single concentration. inhibition, % at 12.5 µM. shares compounds with SENP7 block. actives 40% (n = 6,200). Recombinant SENP8, Z-RLRGG-aminoluciferin luminescence, 60 min;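 active = mean inhibition across replicates above about 50%, limit read from the data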
SENP6 conf – SENP6 protease inhibitors, confirmation, biochemical, luminescence, single concentration | shares compounds with SENP7 block | recombinant SENP6, Z-RLRGG-aminoluciferin luminescence | inhibition, % at 12.5 µM | actives 58% (n = 6,200)
SENP7 confirm – SENP7 protease inhibitors, retest, confirmation, biochemical, luminescence, single concentration; shares compounds with SENP7 block; recombinant SENP7, Z-RLRGG-aminoluciferin luminescence, 40 min; inhibition, % at 12.5 µM; actives 69% (n = 6,200); AID 488917, 2010
Casp3 select – caspase-3 protease inhibitors, confirmation, selectivity assay for SENP inhibitor project, biochemical, single concentration; shares compounds with SENP7 block; purified caspase-3, Z-DEVD-aminoluciferin luminescence, 60 min; inhibition, % at 12.5 µM; actives 60% (n = 6,200); AID 488918, 2010;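 active = mean inhibition above about 50%, limit read from the data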
Target sequence (P42574 28-227 limits assumed): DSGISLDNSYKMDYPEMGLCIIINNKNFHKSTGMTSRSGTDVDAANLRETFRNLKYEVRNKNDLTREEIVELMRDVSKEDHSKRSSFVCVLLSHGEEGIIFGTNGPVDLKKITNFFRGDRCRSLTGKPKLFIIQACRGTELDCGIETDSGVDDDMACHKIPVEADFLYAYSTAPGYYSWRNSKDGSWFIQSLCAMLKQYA
SENP luc ctr – counter-screen for SENP inhibitors: luminescence interference; actives 39% (n = 6,200); Pre-incubated SENP8/Z-RLRGG-aminoluciferin, luciferase luminescence interference; shares compounds with SENP7 block; inhibition, % at 12.5 µM;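 active = mean inhibition above about 50% when retested at one dose, limit read from the data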
Large screens that a line does not name were inactive (follow-up assays come after a bar, where shown).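 Rule for the calls, unless noted: active = mean inhibition above about 50% in the one-dose retest (limit read from the data); inactive = the rest.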

CN(C)c1ccc(/C=N\NC(=O)c2cccc3cc[nH]c23)cc1	SENP8 block-2 76.2, SENP7 block 84.5, SENP6 inh 85.9 | SENP8 confirm 84.0 | SENP6 conf 81.9 | SENP7 confirm 94.7 | Casp3 select 79.5 | SENP luc ctr 63.8
CC(C)C(=O)NNC(=O)CSc1ncnc2c1cnn2-c1ccccc1Cl	none
Cc1cccc(C(=O)Nc2sc3c(c2C(=O)O)CCC3)c1	SENP8 block-2 96, SENP7 block 87, SENP6 inh 99 | SENP8 confirm 96 | SENP6 conf 96 | SENP7 confirm 100 | Casp3 select 95 | SENP luc ctr 94
Cc1cc(C)n(-c2ccc(C(=O)N3CCN(c4ccccn4)CC3)cc2)n1	none (no result: HSP90 inh)
Cc1csc2nc(CSc3nc4ccccc4o3)c(Br)n12	SENP6 inh 55.7 | SENP8 confirm inactive | SENP6 conf inactive | SENP7 confirm 55.2 | Casp3 select inactive | SENP luc ctr inactive
CCCCCCSc1ccc([C@H]2N[C@@](CC(C)C)(C(=O)OC)[C@H]3C(=O)N(C)C(=O)[C@@H]23)cc1	none (no result: HSP90 inh)
Cc1ccc(-c2c(C(=O)N/N=C/c3ccncc3)nnn2-c2nonc2N)cc1	none
COc1ccc([N+](=O)[O-])cc1NC(=O)CSc1ccc2ccccc2c1	none
CCCCOC(=O)c1ccc(Nc2ccc([N+](=O)[O-])cn2)cc1	none
CCOC(=O)c1ccc(-c2ccc3c(c2)CCC3)nc1C	SENP8 block-2 52.5, SENP7 block 70.4, SENP6 inh 60.3 | SENP8 confirm 57.2 | SENP6 conf 57.3 | SENP7 confirm 80.4 | Casp3 select inactive | SENP luc ctr inactive
COc1cc(C=C2C(=O)c3ccccc3C2=O)cc(OC)c1	none
CCOc1ccc(CN(C(=O)c2cccs2)C2CCS(=O)(=O)C2)cc1 (stereo unspecified)	none
COc1ccc(C(=O)CNc2ccccc2Br)cc1	SENP6 inh 58 | SENP8 confirm inactive | SENP6 conf 64 | SENP7 confirm 61 | Casp3 select inactive | SENP luc ctr inactive
COc1ccc(CCn2c(C)cc(C(=O)CSc3nnnn3-c3ccccc3)c2C)cc1OC	none
CCn1c(SCC(=O)c2ccccc2)nnc1-c1cc2cc(Br)ccc2o1	none
FC(F)Oc1ccc(C2N=C(c3ccccc3)NO2)cc1 (stereo unspecified)	SENP8 block-2 54, SENP6 inh 62 | SENP8 confirm inactive | SENP6 conf inactive | SENP7 confirm inactive | Casp3 select inactive | SENP luc ctr inactive
c1ccc(-c2cn3nc4c(nc3n2)CCCC4)cc1	SENP6 inh 50 | SENP8 confirm 86 | SENP6 conf 94 | SENP7 confirm 96 | Casp3 select 94 | SENP luc ctr inactive
COc1ccc(CCNC(=O)CCCCCN2C(=O)c3ccccc3C2=O)cc1	none
Cc1ccc(C)c(-n2c(-c3csc(C)c3)n[nH]c2=S)c1	none
C/C(=N\NC(=O)c1c([N+](=O)[O-])c(C)nn1C)c1ccc(NC(=O)c2ccc(C)o2)cc1	none
